Results on 36 compounds are retold here after the supplement of paper PMC7411054.

Where a name gives a salt, the structure may show the parent alone.

This experiment deals with WPMY1-GM130-SQSTM1. The experiment is described as follows: phenotypically active (imaging signature differs from DMSO and reproducible) at any of 0.3-9 uM (binary (1 = active, 0 = inactive)); higher = active. Particulars: treatment time: 24 h. The procedure, abridged: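 Phenotypic activity depended on meeting both a deviation and a reproducibility criterion. The fifteen gene-edited A549, HepG2 and WPMY1 reporter lines were treated at 0.3, 1, 3 or 9 µM for 24 h, four wells each, then imaged live with features normalised to solvent control wells. Deviation required ≥3 of 4 wells past the 95th percentile of control Euclidean distances, and reproducibility a median replicate Pearson correlation above the 95th percentile of non-replicates.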
With `N[C@@H]1C[C@H]1c1ccccc1` [Tranylcypromine hydrochloride], the phenotypically active is 0 (inactive).
The same measure for `C/C=C1\CN2CC[C@]34c5cc(OC)ccc5N5C(=O)C(O)OC[C@@H]([C@H]53)[C@H]1C[C@H]24` (stereo partly specified) [10-Methoxy-o-demethyltsilanine]: 0 (inactive); for `Fc1ccccc1C1=NCC(=S)N(CC(F)(F)F)c2ccc(Cl)cc21` [quazepam]: 0 (inactive).
The same measure for `COc1c2c(cc3c1OCO3)CC[N+](C)=C2` [Cotarnine chloride]: 0 (inactive); for `N[C@H]1C[C@@H]1c1ccccc1` [tranylcypromine]: 0 (inactive); for `O=c1ccc2ccc3occc3c2o1` [Angelicin]: 0 (inactive).
To `C[C@]12COC(=O)C[C@@H]1CC[C@@H]1[C@@H]2CC[C@@]2(C)[C@H]1CC[C@]2(C)O` [oxandrolone] belongs 0 (inactive); to `CC(C)C[C@H](CN)CC(=O)O` [pregabalin], 0 (inactive); to `NC(=S)N/N=C/c1coc2ccccc2c1=O`, 0 (inactive).
Regarding `O[C@H]1[C@H](O)[C@@H](O)CN2CC[C@H](O)[C@H]12` [Castanospermine], the phenotypically active is 0 (inactive).
Take `Cc1ccc(-c2nc3ccc(C)cn3c2CC(=O)N(C)C)cc1` [zolpidem]: the phenotypically active is 0 (inactive).
To `CN1C(CC(O)c2ccccc2)CCCC1CC(O)c1ccccc1` (stereo unspecified) [Lobelanidine hydrochloride] belongs 0 (inactive).
To `CNC(=O)Oc1ccc2c(c1)[C@]1(C)CCN(C)O[C@@H]1N2C` [Geneserine] belongs 0 (inactive); to `COc1ccc(C(=O)OC2C[C@H]3CC[C@H](C2)N3C)cc1OC` (stereo partly specified) [Convolamine hydrochloride], 0 (inactive).
The same measure for `CC(C)[N+](C)(CCC(C(N)=O)(c1ccccc1)c1ccccc1)C(C)C` [isopropamide-iodide]: 0 (inactive); for `CC(C)N(CCC(C(N)=O)(c1ccccc1)c1ccccn1)C(C)C` (stereo unspecified) [disopyramide]: 0 (inactive); for `O=C1C[C@@H]2OCC=C3C[N+]4([O-])CC[C@]56c7ccccc7N1[C@H]5[C@H]2[C@H]3C[C@@H]64` (stereo partly specified) [Genostrychnine base]: 0 (inactive).
Turning to `C[C@@H]1CN([C@H]2CC[C@](C#N)(c3ccc(F)cc3)CC2)CC[C@]1(C(=O)O)c1ccccc1` [levocabastine], the phenotypically active was 0 (inactive).
To `Cc1ccc(C[N+](C)(C)C)o1` [5-Methylfurmethiodide] belongs 0 (inactive); to `COc1cc2c3cc1Oc1cc(ccc1O)C[C@@H]1c4c(cc(OC)c(O)c4Oc4cccc(c4)C[C@@H]3N(C)CC2)CC[N+]1(C)C` [Tubocurarine chloride pentahydrate (+)], 0 (inactive); to `CCCC(C)C1(CC)C(=O)N=C(S)NC1=O` (stereo unspecified) [thiopental], 0 (inactive).
The same measure for `C=C1[C@H]2C[C@@]3([C@@H]1O)[C@@H](C[C@@H]2O)[C@]12[C@@H]4C[C@H]3[C@H]1N(CC)C[C@]4(C)CC[C@@H]2O` [Napelline]: 0 (inactive); for `CO[C@H](C)[C@](O)(C(=O)OCC1=CCN2CC[C@H](O)[C@@H]12)C(C)C` [Heliotrine]: 0 (inactive); for `C/C=C1\C[C@@H](C)[C@](O)(CO)C(=O)OCC2=CCN3CC[C@@H](OC1=O)[C@@H]23` [Retrorsine]: 0 (inactive).
The same measure for `CN(C)NC(=O)CCC(=O)O` [Daminozide]: 0 (inactive); for `CN1[C@@H]2CC(=O)C[C@H]1[C@H](O)C2` [6-Hydroxytropinone]: 0 (inactive); for `COc1ccc2c3c1O[C@H]1C(=O)CC[C@H]4[C@@H](C2)N(C)CC[C@]314` [hydrocodone]: 0 (inactive).
As for `CCN(C(C)=O)c1cccc(-c2ccnc3c(C#N)cnn23)c1` [zaleplon], the phenotypically active was 0 (inactive).
To `C[N+]1([O-])[C@@H]2C[C@@H](OC(=O)[C@H](CO)c3ccccc3)C[C@H]1[C@@H]1O[C@@H]12` (stereo partly specified) [Genoscopolamine HBr] belongs 0 (inactive); to `NCC1(CC(=O)O)CCCCC1` [gabapentin], 0 (inactive).
To `CN1CCc2cc3c(cc2[C@H]1[C@@H]1OC(=O)c2c1ccc1c2OCO1)OCO3` [bicuculine] belongs 0 (inactive); to `c1cncc(C2CC3CCN2CC3)c1` (stereo unspecified) [RJR 2429 dihydrochloride], 0 (inactive); to `CC1=CC(=O)C2=C(C)C[C@H](O)[C@@H]3[C@H](OC(=O)[C@H]3C)[C@@H]12` [Austricine hydrate], 0 (inactive).
The same measure for `C=C(C)[C@H]1CN[C@H](C(=O)O)[C@H]1CC(=O)O` [Kainic acid]: 0 (inactive); for `C[C@H]1CCC2(NC1)O[C@H]1C[C@H]3[C@@H]4CC[C@H]5C[C@@H](O[C@@H]6O[C@H](CO)[C@H](O[C@@H]7O[C@H](CO)[C@@H](O)[C@H](O[C@@H]8OC[C@@H](O)[C@H](O)[C@H]8O)[C@H]7O[C@@H]7O[C@H](CO)[C@@H](O)[C@H](O)[C@H]7O)[C@H](O)[C@H]6O)CC[C@]5(C)[C@H]4CC[C@]3(C)[C@H]1[C@@H]2C` (stereo partly specified) [Tomatine]: 0 (inactive); for `CN1[C@@H]2C[C@@H](OC(=O)[C@H](CO)c3ccccc3)C[C@H]1[C@@H]1O[C@@H]12` [Scopolamine hydrobromide]: 0 (inactive).
